Data taken from the antibiotic and cytotoxicity screens of Wong et al. (2023).
The whole screen tested about 39,000 compounds, of which about 3,300 (8.5%) were called active. What follows is part of a selection rich in actives, with near analogues and random picks from the rest.

These compounds were tested on HepG2 (assay: cytotoxicity call (relative viability < 0.9)). Conditions: 10 µM.

Row | Compound | cytotoxicity call
1 | CS(C)(=O)=O | active
2 | COc1ccc(NC(=O)N(C)C[C@H]2OCCCC[C@H](C)Oc3ccc(NC(=O)NC4CCCCC4)cc3C(=O)N([C@H](C)CO)C[C@@H]2C)cc1 | inactive
3 | C[C@@H]1CCCCO[C@@H](CN(C)Cc2ccccc2)[C@H](C)CN([C@@H](C)CO)C(=O)c2cc(NS(=O)(=O)c3ccc(F)cc3)ccc2O1 | inactive
4 | CC(C)c1ccccc1Cc1cc(C(=O)Nc2ccc(S(=O)(=O)c3ccccc3C(C)(C)C)cc2)c(O)c(O)c1O | active
5 | C[C@H]1CN([C@@H](C)CO)C(=O)c2ccccc2-c2ccccc2CO[C@H]1CN(C)Cc1ccc(-c2ccccc2)cc1 | inactive
6 | C[C@@H]1CCCCO[C@H](CN(C)S(=O)(=O)c2ccccc2)[C@H](C)CN([C@H](C)CO)C(=O)c2cc(NS(=O)(=O)c3cn(C)cn3)ccc2O1 | inactive
7 | C[C@@H]1CN([C@H](C)CO)C(=O)c2cc(NS(=O)(=O)c3cn(C)cn3)ccc2O[C@@H]1CN(C)Cc1ccccc1 | inactive
8 | COCC(=O)N1C[C@H](C)[C@H](OC)CN(C)C(=O)c2cc(NC(=O)c3ccc(OC)cc3)ccc2OC[C@@H]1C | inactive
9 | COc1ccc(S(=O)(=O)N(C)C[C@@H]2Oc3ccc(NC(=O)CCCN(C)C)cc3C(=O)N([C@@H](C)CO)C[C@H]2C)cc1 | inactive
10 | O=c1n(-c2ccccc2)c(=O)n2n1CC(COc1ccccc1)=C1[C@@H](CCc3ccccc3)OB(O)C[C@@H]12 | inactive
11 | C[C@@H]1O[C@@H](O[C@@H]2C=C(CO)[C@H]3[C@H](O[C@@H]4O[C@H](CO)[C@@H](O)[C@H](O)[C@H]4O)OC=C[C@H]32)[C@H](O)[C@H](O)[C@H]1OC(=O)/C=C/c1ccccc1 | inactive
12 | COc1ccccc1C#Cc1cnc2c(c1)C(=O)N([C@H](C)CO)C[C@@H](C)[C@@H](CN(C)C(=O)CC1CC1)O2 | inactive
13 | C[C@H](CO)N1C[C@H](C)[C@H](CN(C)S(=O)(=O)c2ccc(C#N)cc2)Oc2ncc(C#Cc3cccc(F)c3)cc2C1=O | inactive
14 | O=C(CCCCCCC(=O)Nc1ccccc1O)N/N=C/[C@H](O)[C@@H](O)[C@H](O)CO | inactive
15 | Cc1noc(C)c1NC(=O)Nc1ccc2c(c1)C(=O)N([C@@H](C)CO)C[C@H](C)[C@H](CN(C)S(=O)(=O)c1ccc(F)cc1)OCCCC[C@H](C)O2 | inactive
16 | C[C@@H]1CN([C@H](C)CO)C(=O)c2cccc(NC(=O)Nc3ccc(F)cc3)c2O[C@@H]1CN(C)C(=O)Nc1ccc(C(F)(F)F)cc1 | inactive
17 | COCC#Cc1ccc2c(c1)O[C@H](CN(C)C(=O)CN(C)C)[C@H](C)CN([C@H](C)CO)S2(=O)=O | inactive

Row | Compound | cytotoxicity call
18 | O=C(C[C@H]1C=C[C@H](NS(=O)(=O)c2ccccc2)[C@@H](CO)O1)NCc1ccncn1 | inactive
19 | C[C@H](C(=O)N(C)C[C@@H]1OCc2ccccc2-c2c(n(C)c3ccccc23)C(=O)N([C@H](C)CO)C[C@H]1C)c1ccccc1 | inactive
20 | C[C@H](CO)N1C[C@H](C)[C@H](CN(C)Cc2ccc(-c3ccccc3)cc2)Oc2ccc(NC(=O)Nc3ccc(F)cc3)cc2CC1=O | active
21 | Cc1noc(C)c1S(=O)(=O)Nc1ccc2c(c1)C(=O)N([C@@H](C)CO)C[C@H](C)[C@@H](CN(C)C(=O)Nc1ccccc1)O2 | inactive
22 | CC(C)NC(=O)N(C)C[C@H]1Oc2ccc(NC(=O)CCN3CCOCC3)cc2C(=O)N([C@H](C)CO)C[C@@H]1C | inactive
23 | O=c1[nH]c(=O)n([C@H]2C[C@H](O)[C@@H](CO)O2)cc1F | inactive
24 | CCNc1nc(NCC)nc(OCC#N)n1 | inactive
25 | C[C@@H]1CN([C@H](C)CO)C(=O)Cc2cc(NC(=O)Nc3ccccc3)ccc2O[C@H]1CN(C)Cc1ccc(-c2ccccc2)cc1 | inactive
26 | COc1ccc(NC(=O)Nc2ccc3c(c2)CC(=O)N([C@H](C)CO)C[C@@H](C)[C@H](CN(C)Cc2ccc(Cl)c(Cl)c2)O3)cc1 | active
27 | CC(C)N1C[C@H](CNCc2ccc(Oc3ccccc3)cc2)Oc2c(NC(=O)c3ccncc3)cccc2C1=O | inactive
28 | O=C(OC1Cc2c(O)cc(O)cc2OC1c1cc(O)c(O)c(O)c1-c1c(C2Oc3cc(O)cc(O)c3CC2OC(=O)c2cc(O)c(O)c(O)c2)cc(O)c(O)c1O)c1cc(O)c(O)c(O)c1 (stereo not drawn) | inactive
29 | C[C@@H]1CCCCO[C@@H](CN(C)Cc2ccc(Cl)c(Cl)c2)[C@@H](C)CN([C@H](C)CO)C(=O)c2cc(NS(=O)(=O)c3ccc(Cl)cc3)ccc2O1 | inactive
30 | C[C@@H]1CN([C@@H](C)CO)C(=O)CCCn2cc(nn2)CO[C@@H]1CN(C)S(=O)(=O)c1cn(C)cn1 | inactive
31 | COc1cc(OC)nc([C@@H](NC(=O)C2CCN(CCN3C(=O)c4ccccc4C3=O)CC2)c2ccc(F)cc2)n1 | inactive
32 | C[C@@H]1CN([C@H](C)CO)C(=O)Cc2cc(NS(=O)(=O)c3ccc(Cl)cc3)ccc2O[C@@H]1CN(C)C | inactive
33 | C[C@@H]1CCCCO[C@H](CN(C)S(=O)(=O)c2ccc(Cl)cc2)[C@H](C)CN([C@H](C)CO)C(=O)c2cc(NC(=O)C3CCCCC3)ccc2O1 | active
34 | C[C@@H]1CN([C@H](C)CO)C(=O)c2cccc(NC(=O)CCCCCC(=O)Nc3ccccc3N)c2O[C@H]1CN(C)Cc1ccc(Oc2ccccc2)cc1 | inactive
